The full list was thinned out, with hits kept by preference.
14-3-3g Raf: alters human 14-3-3 gamma binding to Raf peptide; P61981; inhibition, % at 40 µM; FP, 14-3-3gamma / TMR-pS259-Raf peptide binding; actives 0.19% (n = 160,000); in the data active = inhibition above about 30%
Target sequence (P61981 whole entry, looked up): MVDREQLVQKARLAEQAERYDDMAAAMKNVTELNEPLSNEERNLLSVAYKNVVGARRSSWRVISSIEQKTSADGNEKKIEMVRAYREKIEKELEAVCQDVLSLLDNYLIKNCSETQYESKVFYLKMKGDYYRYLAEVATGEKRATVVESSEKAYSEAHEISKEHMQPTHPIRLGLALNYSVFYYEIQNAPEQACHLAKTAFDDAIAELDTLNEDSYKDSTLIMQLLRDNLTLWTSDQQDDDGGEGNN
Each line names hits and unclear results; the compound was inactive in the other large screens; ! = not active in a repeat.

O=C1c2ccccc2C(=O)N1CCCC(=O)N1c2ccccc2Sc2ccccc21	none
CCCCSc1nnc2c(n1)OC(c1cccc(OCC)c1OC)Nc1ccccc1-2 (stereo not drawn)	14-3-3g Raf 70
CCCOc1ccc(C(=O)Nc2ccc(-c3nc4ncccc4o3)cc2)cc1	none
COC(=O)C1=C(C(=O)OC)C(c2cccc([N+](=O)[O-])c2)c2sc(=O)[nH]c2S1 (stereo not drawn)	14-3-3g Raf 34
Cc1cccc(O)c1N=Cc1cc(Cl)ccc1O	none
COc1ccc(-c2nc3ccccc3c(C(=O)Nc3ccc(Br)cc3)c2C)cc1	none
CN(C)CCNc1nc(-c2ccc(Cl)cc2)nc2ccccc12	none
Cc1cc(=O)oc2c(CN3CCC(C)CC3)c(O)c(Cl)cc12	14-3-3g Raf 60
Cc1ccc(CNC(=O)c2ccc(CNS(=O)(=O)c3ccc(C)cc3)cc2)cc1	none
COc1ccc(C2C=C(c3ccc(Cl)cc3)Nc3nnnn32)c(OC)c1 (stereo not drawn)	none
COc1ccc(NC(=O)C2(C)CC3c4ccccc4C2c2ccccc23)cc1 (stereo not drawn)	14-3-3g Raf 55
Cc1ccc2nc(C)cc(OCC(=O)O)c2c1	none
COc1ccc(Nc2c3c4c(c(Br)ccc4n(C)c2=O)C(=O)c2ccccc2-3)cc1	none
CC1CCC2C(=O)N(c3ccc(N(C)Cc4ccccc4)c([N+](=O)[O-])c3)C(=O)C2C1 (stereo not drawn)	14-3-3g Raf 38
CCN1C(=O)CC(C(=O)Nc2ccc(F)cc2)SC1=Nc1cccc(C(F)(F)F)c1 (stereo not drawn)	none
FC(F)(F)c1ccc(-c2noc(C(c3ccccc3)C3CCCC3)n2)cc1 (stereo not drawn)	none
O=C(Nc1ccc2c(c1)C(=O)c1ccccc1C2=O)c1ccc(Br)cc1	none
CCN1CCN(Cc2c(O)c(Cl)cc3c(C)cc(=O)oc23)CC1	none
COc1ccc(NC(=O)C23CCC(C2)C(C)(C)C3=O)cc1 (stereo not drawn)	none
O=C1C(Cl)=C(NCCO)C(=O)N1c1ccc(Cl)cc1	none
O=S(=O)(c1ccccc1)N1CCC(O)(c2ccccc2)C2CCCCC21 (stereo not drawn)	none
COc1ccc(C(=O)Nc2cccnc2)cc1OC	14-3-3g Raf 47
O=C1C=C(C(F)(F)F)c2ccc(NC3CCCCC3)c3cccc1c23	14-3-3g Raf 131
Cc1cc(=O)oc2c(CN(CC(C)C)CC(C)C)c(O)ccc12	none
CCC(=O)N1CCc2cc(S(=O)(=O)NCCN3CCCCC3C)ccc21 (stereo not drawn)	none
O=C(O)c1ccccc1C1=Nc2ccc(O)cc2Oc2cc(O)ccc21	14-3-3g Raf 123
CC(C)CCNC(=O)c1c[nH]n2c(=O)cc(CSc3ccc(Cl)cc3)nc12	none
COc1ccc(OCc2nc3ccccc3n2Cc2ccc(C)cc2)cc1	none
Cn1nnc2cc(C(=O)Nc3cccnc3)ccc21	none
COc1ccc2cc3cc(C(=O)NC(C)CCc4ccccc4)oc3nc2c1 (stereo not drawn)	14-3-3g Raf 145
CCc1cccc(N=Cc2c(O)c(C(=O)Nc3ccccc3)cc3ccccc23)c1	none
c1coc(-c2cc(C3CCNCC3)[nH]n2)c1	14-3-3g Raf 42
CSc1cccc(NC(=O)C(NS(=O)(=O)c2ccc3c(c2)CCN3C(C)=O)C(C)C)c1 (stereo not drawn)	none
CCOc1ccc(-c2nc3cc(N=Cc4c(O)ccc5ccccc45)ccc3o2)cc1	none
CCN1C2=C(C(=O)CC(C)(C)C2)C(c2ccc(O)cc2)C2=C1CC(C)(C)CC2=O	14-3-3g Raf 102
CCN1CCN(C(=O)c2cc(Nc3ccccc3)nc3ccccc23)CC1	none
COC(=O)c1ccc2c(=O)n(CCC3=CCCCC3)c(SCc3cccc([N+](=O)[O-])c3)nc2c1	none
COc1ccc(OC)c(NC(=O)c2c(C)c(-c3ccccc3)nc3ccccc23)c1	14-3-3g Raf 53
O=c1c2cn[nH]c2nc(SCc2cccc([N+](=O)[O-])c2)n1-c1ccccc1Br	none
CCc1cccc(NC(=O)c2cc3cc4ccc(OC)cc4nc3o2)c1	none
O=[N+]([O-])c1cc(S(=O)(=O)C(Cl)(Cl)Br)ccc1NC1CCCCC1	none
O=C(COc1ccccc1)Nc1ccc2c(c1)OCO2	none
Cn1ccnc1SCC(=O)c1ccc(Cl)cc1	none
CCN(C(=O)c1cc2cc3ccc(OC)cc3nc2o1)c1cc(C)ccc1C	none
CCOc1ccccc1N/C(=N\c1nc(C)cc(C)n1)NC(C)=O	none
O=C(Nc1ccc(Br)c2cccnc12)c1cccc(COCC(F)(F)C(F)F)c1	none
Cc1cc(NC(=O)CSc2nnc(N)s2)no1	none
COc1ccc2c(c1N)C(=O)c1ccccc1C2=O	none
CC(C)(C)n1cnc2cc(NCc3ccncc3)ccc21	none
O=C(Nc1ccccc1[N+](=O)[O-])c1ccc(Br)cc1	none
O=C1c2ccccc2C(=O)c2cc(O)ccc21	none
CCOc1ccc(N=Cc2c(O)c(C(=O)Nc3ccccc3)cc3ccccc23)cc1	14-3-3g Raf 71
CC(C)c1cc(C(C)C)c(S(=O)(=O)NCC2CCCO2)c(C(C)C)c1 (stereo not drawn)	none
CCc1nc(C)ccc1OCC(=O)O	14-3-3g Raf 74!
CCc1nnc(NC(=O)c2c(-c3ccccc3Cl)noc2C)s1	none
CCCOc1ccc(C2C(C(=O)OC(C)C)=C(C)NC3=C2C(=O)CC(C)(C)C3)cc1OC (stereo not drawn)	none
COc1ccccc1NC(=O)c1cc2ccccc2c(C=Nc2ccc(Cl)cc2)c1O	none
Cc1c(N)cccc1-c1nc2ccccc2s1	none
Cc1cc([N+](=O)[O-])ccc1N=Cc1ccc([N+](=O)[O-])cc1	none
CCOC(=O)C1=C(C)NC(C)=C(C(=O)OC)C1c1cccc([N+](=O)[O-])c1 (stereo not drawn)	none
CCOc1cc(C2C3=C(CCCC3=O)NC3=C2C(=O)CCC3)ccc1OCc1ccccc1F	none
Cc1cccn2cc(-c3cccc(NC(=O)CC(C)C)c3)nc12	none
Cc1ccc(-c2nc3cc(N=Cc4cc(Cl)ccc4O)ccc3o2)cc1	none
CCC(C)OC(=O)C1=C(C)NC2=C(C(=O)CC(c3ccc(OC)cc3)C2)C1c1ccc(OC)c(OC)c1 (stereo not drawn)	none
CCOC(=O)C1=C(CSc2nc(-c3ccncc3)ccc2C#N)OC(N)=C(C#N)C1c1cccnc1 (stereo not drawn)	none
c1ccc(-c2cc3c(ncn4c(-c5ccccc5)nnc34)s2)cc1	none
CSC1=NC(=Cc2cc(Br)ccc2OCC(=O)O)C(=O)S1	none
COc1cc(OC)cc(C(=O)c2ccc(C(=O)Nc3sc4c(c3C#N)CCC4)cc2)c1	none
Cc1ccc([N+](=O)[O-])cc1S(=O)(=O)N1CCCCC1	none
Cn1c(=O)c(C(=O)NCCO)c(O)c2ccccc21	none
COc1ccc(C2C3=C(Nc4ncnn42)c2ccccc2OC3c2ccccc2)cc1 (stereo not drawn)	none
O=S1(=O)c2ccccc2NC(c2ccc(Oc3ccccc3)cc2)N1Cc1ccccc1 (stereo not drawn)	none
Cc1cc(-c2ccccc2C(=O)O)on1	none
CCCS(=O)(=O)N1N=C(c2ccc(NS(C)(=O)=O)cc2)CC1c1ccccc1F (stereo not drawn)	14-3-3g Raf 71
O=C(CN1C(=O)c2ccc([N+](=O)[O-])cc2C1=O)Nc1ccc(Br)cc1C(=O)O	none
Cc1ccc(-c2nc3cc(N=Cc4cc(C)cc([N+](=O)[O-])c4O)ccc3o2)cc1	14-3-3g Raf 53
CCC(=O)N1CCc2cc(S(=O)(=O)N3CCCCC3c3cccnc3)ccc21 (stereo not drawn)	none
O=[N+]([O-])c1ccc(N2CCCC2)c(S(=O)(=O)N2CCOCC2)c1	none
O=C(C1CCC1)N1CCc2cc(S(=O)(=O)NCCN3CCCC3)ccc21	none
CC(=O)Nc1ccc(S(=O)(=O)N2CCCCC2c2cccnc2)cc1 (stereo not drawn)	none
Cn1cnc2cc(NCc3ccccn3)ccc21	none
COc1cc(C)c(C)cc1S(=O)(=O)N1CCCCC1c1cccnc1 (stereo not drawn)	14-3-3g Raf 31

Screening results deposited in PubChem BioAssay by Emory University Molecular Libraries Screening Center.
